Data on one sequence can be found in publication PMC7862700, “An all-to-all approach to the identification of sequence-specific readers for epigenetic DNA modifications on cytosine”.

What all share (experiment): DAPPL (digital affinity profiling via proximity ligation, sequencing); 10 mM Tris-HCl pH 7.5, 50 mM NaCl, 1 mM DTT, 4% glycerol, room temperature, 30 min; GST-TFs on glutathione beads, 16-mer random dsDNA library, 0.1% formaldehyde crosslink after washing; high values mean tight binding
What all share (settings): protein: recombinant; tags: N-terminal GST; dsDNA, one strand shown

One test deals with T1, FLI1 (Homo sapiens, UniProt Q01543 1-452).
T1 sequence: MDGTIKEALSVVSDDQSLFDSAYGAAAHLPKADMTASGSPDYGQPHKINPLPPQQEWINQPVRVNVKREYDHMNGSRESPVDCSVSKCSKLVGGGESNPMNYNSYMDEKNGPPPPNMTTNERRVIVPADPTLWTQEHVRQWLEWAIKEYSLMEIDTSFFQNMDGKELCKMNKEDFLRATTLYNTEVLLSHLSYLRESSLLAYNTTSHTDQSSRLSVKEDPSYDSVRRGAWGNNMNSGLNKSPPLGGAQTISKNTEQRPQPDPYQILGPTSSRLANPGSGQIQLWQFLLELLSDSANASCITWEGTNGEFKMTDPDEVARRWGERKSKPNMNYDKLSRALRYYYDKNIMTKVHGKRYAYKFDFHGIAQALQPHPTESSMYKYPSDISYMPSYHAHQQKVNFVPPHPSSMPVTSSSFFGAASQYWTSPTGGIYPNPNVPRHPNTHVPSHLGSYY
The method in brief:
(§1)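 Sequencing on an Illumina NextSeq500 followed washing, crosslinking with 0.1% formaldehyde, proximity ligation (BsaI/T4 ligase, 1 h, 37 °C) and PCR amplification of pools that had been incubated for 30 min at room temperature with 200 nmole of a random double-stranded 16-mer DNA library in Tris/NaCl/DTT/glycerol buffer. Each pool held DNA-barcoded human transcription factors, expressed in yeast as GST fusions and captured on glutathione beads, plus a tag-only sample. Binding signal is a hexamer's read frequency for a factor divided by its frequency in the tag-only sample.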

The target in the next test is T2, ELK1 (Homo sapiens, UniProt P19419 1-428).
T2 sequence: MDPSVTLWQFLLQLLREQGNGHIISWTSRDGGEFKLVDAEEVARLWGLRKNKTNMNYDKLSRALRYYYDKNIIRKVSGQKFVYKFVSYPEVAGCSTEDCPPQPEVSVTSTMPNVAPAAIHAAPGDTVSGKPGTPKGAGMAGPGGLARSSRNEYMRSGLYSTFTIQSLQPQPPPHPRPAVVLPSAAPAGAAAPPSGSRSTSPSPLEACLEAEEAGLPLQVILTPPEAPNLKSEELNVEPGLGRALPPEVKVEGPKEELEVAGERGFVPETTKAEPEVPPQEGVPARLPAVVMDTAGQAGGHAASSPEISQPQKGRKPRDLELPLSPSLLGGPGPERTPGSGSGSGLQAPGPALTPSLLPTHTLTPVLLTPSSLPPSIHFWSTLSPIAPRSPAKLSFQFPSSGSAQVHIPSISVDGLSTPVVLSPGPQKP
The method in brief:
as §1

For a further test, the target named is T3, GABPA (Homo sapiens, UniProt Q06546 1-454).
T3 sequence: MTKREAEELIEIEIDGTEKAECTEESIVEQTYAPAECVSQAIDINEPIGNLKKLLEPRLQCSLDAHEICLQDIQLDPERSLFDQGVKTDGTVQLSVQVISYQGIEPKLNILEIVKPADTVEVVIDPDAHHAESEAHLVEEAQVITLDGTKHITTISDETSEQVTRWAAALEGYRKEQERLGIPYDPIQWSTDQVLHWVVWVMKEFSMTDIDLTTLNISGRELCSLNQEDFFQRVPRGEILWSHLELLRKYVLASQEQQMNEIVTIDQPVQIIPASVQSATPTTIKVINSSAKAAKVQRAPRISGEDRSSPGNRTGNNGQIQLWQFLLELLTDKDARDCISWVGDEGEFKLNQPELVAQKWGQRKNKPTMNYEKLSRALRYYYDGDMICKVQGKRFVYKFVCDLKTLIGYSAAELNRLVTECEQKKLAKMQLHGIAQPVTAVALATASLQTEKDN
The method in brief:
as §1

The target in the next test is T4, ERG (Homo sapiens, UniProt P11308 1-479).
T4 sequence: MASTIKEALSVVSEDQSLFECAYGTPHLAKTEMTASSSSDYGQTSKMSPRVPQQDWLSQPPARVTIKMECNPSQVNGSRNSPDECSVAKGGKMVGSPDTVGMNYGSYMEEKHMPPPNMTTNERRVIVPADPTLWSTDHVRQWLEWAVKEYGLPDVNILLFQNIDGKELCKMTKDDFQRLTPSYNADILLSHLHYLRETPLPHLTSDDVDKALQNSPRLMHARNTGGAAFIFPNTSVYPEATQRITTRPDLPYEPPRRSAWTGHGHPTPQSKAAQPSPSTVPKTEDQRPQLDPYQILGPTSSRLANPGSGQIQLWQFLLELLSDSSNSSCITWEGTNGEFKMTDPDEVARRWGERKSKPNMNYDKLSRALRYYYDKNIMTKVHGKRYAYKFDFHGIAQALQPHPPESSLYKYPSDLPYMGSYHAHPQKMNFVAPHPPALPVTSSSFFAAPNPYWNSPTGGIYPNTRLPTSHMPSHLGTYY
The procedure, abridged: as §1

The target in another test is ELF1 (Homo sapiens, UniProt P32519 1-619). The procedure, abridged:
as §1

For the next test, the target named is T5, EHF (Homo sapiens, UniProt Q9NZC4 1-300).
T5 sequence: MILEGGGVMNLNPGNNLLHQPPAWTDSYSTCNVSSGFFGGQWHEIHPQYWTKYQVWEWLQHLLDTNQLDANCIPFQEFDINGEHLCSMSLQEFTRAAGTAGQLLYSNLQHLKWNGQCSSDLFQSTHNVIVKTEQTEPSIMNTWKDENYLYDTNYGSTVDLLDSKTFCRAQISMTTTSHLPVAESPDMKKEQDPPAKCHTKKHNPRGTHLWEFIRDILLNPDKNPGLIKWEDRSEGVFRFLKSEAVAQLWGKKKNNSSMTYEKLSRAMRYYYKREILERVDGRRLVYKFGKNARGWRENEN
The procedure, abridged:
as §1

The target in a further test is SPI1 (Homo sapiens, UniProt P17947 1-270). The procedure, abridged: as §1
In a further test the target is T6, ELK3 (Homo sapiens, UniProt P41970 1-407).
T6 sequence: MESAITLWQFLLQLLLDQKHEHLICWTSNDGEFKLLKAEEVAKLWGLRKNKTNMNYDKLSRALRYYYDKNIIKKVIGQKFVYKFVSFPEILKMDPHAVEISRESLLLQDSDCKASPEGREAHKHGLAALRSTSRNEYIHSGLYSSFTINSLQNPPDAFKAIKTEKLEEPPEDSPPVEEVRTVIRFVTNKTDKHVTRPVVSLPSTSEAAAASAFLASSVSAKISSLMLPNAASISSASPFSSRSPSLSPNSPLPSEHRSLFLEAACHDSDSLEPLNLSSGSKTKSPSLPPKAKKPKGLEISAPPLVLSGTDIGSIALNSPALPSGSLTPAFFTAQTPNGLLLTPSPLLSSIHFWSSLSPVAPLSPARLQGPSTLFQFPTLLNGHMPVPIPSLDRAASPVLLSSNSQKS
The procedure, abridged:
as §1

A further test concerns the target T7, FEV (Homo sapiens, UniProt Q99581 1-238).
T7 sequence: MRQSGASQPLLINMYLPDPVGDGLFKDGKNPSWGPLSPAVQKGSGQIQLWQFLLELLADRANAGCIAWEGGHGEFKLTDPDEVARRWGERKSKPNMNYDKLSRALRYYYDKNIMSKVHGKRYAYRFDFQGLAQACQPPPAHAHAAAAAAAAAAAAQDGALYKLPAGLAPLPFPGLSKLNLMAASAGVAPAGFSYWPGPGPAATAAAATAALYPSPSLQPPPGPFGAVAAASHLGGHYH
The method in brief: as §1

The target of the next test is ETV5 (Homo sapiens, UniProt P41161 1-510). The method in brief: as §1
The target in another test is T8, SPIC (Homo sapiens, UniProt Q8N5J4 1-248).
T8 sequence: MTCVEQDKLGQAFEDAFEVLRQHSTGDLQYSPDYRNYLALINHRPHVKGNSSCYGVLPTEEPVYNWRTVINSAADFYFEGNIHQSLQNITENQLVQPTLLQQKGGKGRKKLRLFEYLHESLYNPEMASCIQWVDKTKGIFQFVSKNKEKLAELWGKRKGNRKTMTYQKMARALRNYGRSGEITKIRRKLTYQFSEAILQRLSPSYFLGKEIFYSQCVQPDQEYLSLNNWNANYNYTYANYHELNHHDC
The procedure, abridged: as §1

In a further test the target is ELF4 (Homo sapiens, UniProt Q99607 1-663). The procedure, abridged:
as §1

In a further test the target is T9, ERF (Homo sapiens, UniProt P50548 1-548).
T9 sequence: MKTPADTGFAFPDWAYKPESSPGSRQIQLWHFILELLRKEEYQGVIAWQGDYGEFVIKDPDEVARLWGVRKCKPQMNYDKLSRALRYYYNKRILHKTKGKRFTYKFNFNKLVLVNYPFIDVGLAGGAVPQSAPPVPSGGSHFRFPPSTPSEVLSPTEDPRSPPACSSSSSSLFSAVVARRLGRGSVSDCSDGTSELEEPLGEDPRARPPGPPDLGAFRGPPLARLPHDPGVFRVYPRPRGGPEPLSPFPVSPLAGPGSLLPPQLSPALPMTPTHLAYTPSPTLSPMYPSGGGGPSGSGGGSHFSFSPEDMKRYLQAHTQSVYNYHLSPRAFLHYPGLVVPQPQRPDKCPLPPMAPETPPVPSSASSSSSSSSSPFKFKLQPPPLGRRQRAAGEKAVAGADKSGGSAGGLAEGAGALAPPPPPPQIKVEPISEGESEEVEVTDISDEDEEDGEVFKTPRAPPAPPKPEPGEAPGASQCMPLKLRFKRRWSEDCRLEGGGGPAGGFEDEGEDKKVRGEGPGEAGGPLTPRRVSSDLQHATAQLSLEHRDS
The method in brief: as §1

The target of another test is T10, ETS2 (Homo sapiens, UniProt P15036 1-469).
T10 sequence: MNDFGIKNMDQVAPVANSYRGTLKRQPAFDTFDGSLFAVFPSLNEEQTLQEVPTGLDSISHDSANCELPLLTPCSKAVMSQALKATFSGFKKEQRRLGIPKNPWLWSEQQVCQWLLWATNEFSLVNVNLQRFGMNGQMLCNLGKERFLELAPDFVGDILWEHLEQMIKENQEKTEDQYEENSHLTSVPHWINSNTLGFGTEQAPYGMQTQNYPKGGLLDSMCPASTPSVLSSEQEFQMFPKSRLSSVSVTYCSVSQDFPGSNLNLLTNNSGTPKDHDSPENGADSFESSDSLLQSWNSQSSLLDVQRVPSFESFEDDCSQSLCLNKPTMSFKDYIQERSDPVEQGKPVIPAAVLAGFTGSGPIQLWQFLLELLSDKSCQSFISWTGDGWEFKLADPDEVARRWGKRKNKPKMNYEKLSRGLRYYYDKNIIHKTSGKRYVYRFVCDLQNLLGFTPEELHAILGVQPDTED
The procedure, abridged:
as §1

For another test, the target named is T11, ELF5 (Homo sapiens, UniProt Q9UKW6-2 1-255).
T11 sequence: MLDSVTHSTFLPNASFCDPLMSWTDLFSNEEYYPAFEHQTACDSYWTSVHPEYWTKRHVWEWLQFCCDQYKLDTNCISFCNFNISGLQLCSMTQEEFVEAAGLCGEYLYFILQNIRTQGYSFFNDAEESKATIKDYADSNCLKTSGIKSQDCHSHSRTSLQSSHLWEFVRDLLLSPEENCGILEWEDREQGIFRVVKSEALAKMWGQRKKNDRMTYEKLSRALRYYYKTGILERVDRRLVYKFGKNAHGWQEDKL
The method in brief:
as §1

The next test deals with T12, ETV3 (Homo sapiens, UniProt P41162-2 1-143).
T12 sequence: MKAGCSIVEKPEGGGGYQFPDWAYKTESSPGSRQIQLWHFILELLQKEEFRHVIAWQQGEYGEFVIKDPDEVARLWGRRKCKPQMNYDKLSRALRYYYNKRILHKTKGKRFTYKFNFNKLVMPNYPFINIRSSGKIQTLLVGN
The procedure, abridged:
as §1

A further test has as its target ETV6 (Homo sapiens, UniProt P41212 1-452). The method in brief: as §1

ETV5, sequence (P41161 whole entry): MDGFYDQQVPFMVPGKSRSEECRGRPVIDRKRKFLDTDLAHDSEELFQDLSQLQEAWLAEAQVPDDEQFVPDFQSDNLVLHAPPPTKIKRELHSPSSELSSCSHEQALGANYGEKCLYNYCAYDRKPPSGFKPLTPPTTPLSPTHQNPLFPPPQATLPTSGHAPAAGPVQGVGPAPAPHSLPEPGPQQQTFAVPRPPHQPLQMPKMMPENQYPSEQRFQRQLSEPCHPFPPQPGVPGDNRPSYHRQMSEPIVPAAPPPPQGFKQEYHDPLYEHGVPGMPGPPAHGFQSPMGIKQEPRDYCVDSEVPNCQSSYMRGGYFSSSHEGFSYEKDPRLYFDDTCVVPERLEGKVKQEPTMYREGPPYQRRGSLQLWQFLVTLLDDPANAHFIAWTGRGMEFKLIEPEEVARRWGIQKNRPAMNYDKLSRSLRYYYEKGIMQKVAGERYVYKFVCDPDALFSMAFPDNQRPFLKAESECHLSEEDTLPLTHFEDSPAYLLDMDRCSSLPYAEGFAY
ELF1, sequence (P32519 whole entry): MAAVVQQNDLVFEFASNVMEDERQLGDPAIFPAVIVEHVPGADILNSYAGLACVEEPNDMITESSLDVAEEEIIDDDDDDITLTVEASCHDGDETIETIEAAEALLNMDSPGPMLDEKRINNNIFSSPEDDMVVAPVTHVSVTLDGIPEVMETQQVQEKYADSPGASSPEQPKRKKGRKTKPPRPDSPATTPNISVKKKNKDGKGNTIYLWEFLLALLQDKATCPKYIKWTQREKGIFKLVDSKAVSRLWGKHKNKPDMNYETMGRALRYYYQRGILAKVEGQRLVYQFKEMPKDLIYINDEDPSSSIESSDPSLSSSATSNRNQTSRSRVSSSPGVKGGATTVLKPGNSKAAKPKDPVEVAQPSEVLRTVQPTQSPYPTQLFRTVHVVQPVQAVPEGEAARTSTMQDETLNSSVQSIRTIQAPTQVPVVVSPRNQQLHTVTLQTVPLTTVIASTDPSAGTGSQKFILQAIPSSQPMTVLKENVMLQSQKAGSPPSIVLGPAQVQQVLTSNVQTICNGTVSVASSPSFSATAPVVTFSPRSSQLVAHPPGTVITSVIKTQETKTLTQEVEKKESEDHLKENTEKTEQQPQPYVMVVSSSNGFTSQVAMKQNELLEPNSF
ETV6, sequence (P41212 whole entry): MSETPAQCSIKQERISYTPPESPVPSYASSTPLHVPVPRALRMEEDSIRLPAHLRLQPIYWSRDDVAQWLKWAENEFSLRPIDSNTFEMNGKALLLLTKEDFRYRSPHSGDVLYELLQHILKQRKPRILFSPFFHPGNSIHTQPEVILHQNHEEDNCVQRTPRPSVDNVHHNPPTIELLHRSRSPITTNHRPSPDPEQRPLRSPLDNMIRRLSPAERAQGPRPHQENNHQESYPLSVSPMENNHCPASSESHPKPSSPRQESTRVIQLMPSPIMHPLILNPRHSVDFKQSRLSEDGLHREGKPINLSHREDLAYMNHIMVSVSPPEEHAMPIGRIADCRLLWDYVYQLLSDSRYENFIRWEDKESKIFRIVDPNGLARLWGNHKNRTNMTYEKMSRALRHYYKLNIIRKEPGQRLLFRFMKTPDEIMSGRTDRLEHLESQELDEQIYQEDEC
ELF4, sequence (Q99607 whole entry): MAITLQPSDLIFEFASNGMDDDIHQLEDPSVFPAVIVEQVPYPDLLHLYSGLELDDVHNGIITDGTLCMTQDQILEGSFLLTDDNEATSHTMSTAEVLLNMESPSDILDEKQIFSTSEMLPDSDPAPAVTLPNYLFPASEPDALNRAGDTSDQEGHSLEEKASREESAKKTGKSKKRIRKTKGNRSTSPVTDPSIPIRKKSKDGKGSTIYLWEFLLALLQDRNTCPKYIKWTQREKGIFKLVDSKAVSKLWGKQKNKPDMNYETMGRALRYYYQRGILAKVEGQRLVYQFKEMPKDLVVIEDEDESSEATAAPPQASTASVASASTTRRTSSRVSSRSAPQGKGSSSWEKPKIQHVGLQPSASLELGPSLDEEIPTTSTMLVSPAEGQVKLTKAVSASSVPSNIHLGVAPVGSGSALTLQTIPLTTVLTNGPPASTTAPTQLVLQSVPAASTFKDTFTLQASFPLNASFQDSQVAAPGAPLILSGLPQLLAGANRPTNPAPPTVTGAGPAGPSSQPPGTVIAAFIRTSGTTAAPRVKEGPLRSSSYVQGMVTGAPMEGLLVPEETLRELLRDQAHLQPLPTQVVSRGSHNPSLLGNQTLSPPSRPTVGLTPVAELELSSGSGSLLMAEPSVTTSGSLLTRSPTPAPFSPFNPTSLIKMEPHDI

Consider CCATGC, for which the binding signal is 1.04 fold enrichment (6-mer frequency, TF over GST control) in the test with FLI1; 1.1 fold enrichment (6-mer frequency, TF over GST control) with ELK1; 1.09 fold enrichment (6-mer frequency, TF over GST control) in the test with GABPA; 1.09 fold enrichment (6-mer frequency, TF over GST control) with ERG; 1.13 fold enrichment (6-mer frequency, TF over GST control) with ELF1; 1.15 fold enrichment (6-mer frequency, TF over GST control) in the test with EHF. The binding signal with SPI1 is 1.01 fold enrichment (6-mer frequency, TF over GST control); with ELK3, 1.04 fold enrichment (6-mer frequency, TF over GST control); with FEV, 1.1 fold enrichment (6-mer frequency, TF over GST control); with ETV5, 1.11 fold enrichment (6-mer frequency, TF over GST control); with SPIC it was 1 fold enrichment (6-mer frequency, TF over GST control); with ELF4 it was 1.08 fold enrichment (6-mer frequency, TF over GST control). In addition, the binding signal in the test with ERF is 1.01 fold enrichment (6-mer frequency, TF over GST control); with ETS2 it was 1.03 fold enrichment (6-mer frequency, TF over GST control); with ELF5, 1.03 fold enrichment (6-mer frequency, TF over GST control); with ETV3 it was 1.12 fold enrichment (6-mer frequency, TF over GST control); with ETV6 it was 1.12 fold enrichment (6-mer frequency, TF over GST control).
